In PubChem BioAssay one finds z-score and composite z-score data, which are given here for 35 compounds.

Tested on in the first experiment: not listed separately
As to the kind of experiment: modulators of HCV replicon luciferase signal, primary screen, HCV replication inhibitor project, Huh7 cells, luciferase reporter (AID 1109).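 Note: huh7 hepatoma cells harbouring a luciferase neomycin HCV replicon reporter; luciferase luminescence as measure of HCV replicon replication; test concentration not given here.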 The settings on record: 48 h, higher = more signal.
Consider `CCOC(=O)C[C@H]1[C@H](OC(=O)Cc2ccc3c(c2)OCO3)[C@@H](NC(=O)C2CCCCC2)c2cc(OCCCO)ccc2N1C(=O)c1ccccc1`, for which the z-score is -0.509.
The same measure, in the same setting: as for `O=C(NCc1ccc(F)cc1)[C@H]1C[C@H]2C(=O)NCC(=O)N2[C@H]1c1ccc(O)cc1`, the figure is -0.0497.
On the same count and under the same terms, next, `CN(C)c1ccc(C(O)C2C=CC3C(=O)NC(=O)C3N2Nc2ccccn2)cc1` (stereo not given): -0.125; `COc1ccc([Si](C)(C)[C@@H]2[C@@H](CC(=O)N(CCO)Cc3ccccc3)O[C@]3(C(=O)N(Cc4cccc(N5CCCCC5=O)c4)c4ccccc43)[C@H]2C)cc1`: -3.89.
Same read-out and setting: as for `CCOC(=O)C[C@H]1[C@H](OC(=O)c2ccc(C(=O)c3ccccc3)cc2)[C@@H](NC(=O)C2CCCCC2)c2cc(OCCCO)ccc2N1C(=O)c1ccc2ccccc2n1`, the figure is 0.0574.

For another experiment, the target named is Left-right determination factor 2 (Homo sapiens) (UniProt O00292). As to the kind of experiment: LEFTY2 binders on small-molecule microarrays, primary screen, biochemical, small-molecule microarray, 635 nm fluorescence scan (AID 1110). To be noted: LEFTY2 binding, higher = more signal.
Left-right determination factor 2 (Homo sapiens), sequence (O00292 whole entry, looked up): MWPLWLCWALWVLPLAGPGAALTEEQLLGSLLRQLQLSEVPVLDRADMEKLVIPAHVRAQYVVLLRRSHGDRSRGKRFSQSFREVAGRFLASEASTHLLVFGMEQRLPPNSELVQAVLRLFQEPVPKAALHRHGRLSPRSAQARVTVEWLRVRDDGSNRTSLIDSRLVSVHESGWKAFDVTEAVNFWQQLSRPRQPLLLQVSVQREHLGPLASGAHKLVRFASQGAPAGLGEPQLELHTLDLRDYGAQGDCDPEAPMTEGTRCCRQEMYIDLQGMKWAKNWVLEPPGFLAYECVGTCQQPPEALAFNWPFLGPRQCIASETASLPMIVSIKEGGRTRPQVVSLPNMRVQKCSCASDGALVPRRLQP
For `CS(=O)(=O)CCOC(=O)C1=CC(CCCO)=CC(c2ccc(CN3CCCC3)cc2)N(Cc2sc3ccccc3c2Cl)C=C1C(=O)OCCS(C)(=O)=O` (stereo not given), the composite z-score was 1.12.
Same read-out and setting: next, `CCOc1cc(C(O)C2C=CC3C(=O)NC(=O)C3N2Nc2ccc(Cl)cc2Cl)ccc1O` (stereo not given): -1.18; `Cc1cc(C)c(C(O)C2C=CC3C(=O)N(c4ccccc4)C(=O)C3N2Nc2ccccc2F)c(C)c1` (stereo not given): -0.636; `CCOC(=O)C[C@H]1[C@H](OC(=O)Cc2ccc3c(c2)OCO3)[C@@H](NC(=O)c2ccc3ccccc3n2)c2cc(OCCCO)ccc2N1C(=O)c1ccccc1`: -0.0499.
In turn, `NCCCCCNC(=O)[C@@H]1C[C@@H]2C(=O)N[C@@H](CCCCN)C(=O)N2[C@@H]1c1ccc(O)cc1` gave a composite z-score of 1.15.
Still for that read-out and setting: as for `O=C(C1N=C(c2ccc(OCCCO)cc2)N(c2ccccc2)O1)N1CCCCC1` (stereo not given), the figure is 0.413; as for `C=CCC(OC(C)=O)[C@@H]1[C@@H](N(Cc2ccc(-c3ccccc3)cc2)C(=O)c2ccc(-c3ccccc3)cc2)c2cc(OCCCO)ccc2N1C(=O)c1ccc2ccccc2c1` (stereo not given in full), -0.0379.
Still for that read-out and setting: next, `CCCC[C@@H](O)C1=C(COC)C[C@H]2C(=O)N(Cc3ccccc3)C(=O)[C@H]2[C@H]1CO`: 0.568; `COc1ccc(CCNC(=O)[C@@]2(Sc3ccc(C)cc3)CC(=O)N(Cc3ccccc3C(F)(F)F)[C@@H]2c2ccc(CO)cc2I)cc1`: -1.5.
Same read-out and setting: next, `CCC#CCN(Cc1ccccc1Br)[C@H](/C=C/C1CC1)[C@@H](O)Cc1ccccc1`: -0.398; `NCCCCCNC(=O)[C@H]1C[C@H]2C(=O)N3CCC[C@H]3C(=O)N2[C@H]1c1cccc(OCCO)c1`: -0.397.
`CC(C)[Si](C#CCCCC#N)(O[C@H](c1ccccc1)c1cn(Cc2ccccc2)nn1)C(C)C` returned a composite z-score of -0.0465.
Still for that read-out and setting: as for `CC(C)N1CC=CC23O[C@@H]4C=CCCOC(=O)C4[C@H]2C(=O)N(CCCO)[C@@H]3C1=O` (stereo not given in full), the figure is -0.539; as for `[N-]=[N+]=Nc1ccccc1C[C@]1(C(=O)NCC(O)CO)COC(c2ccc(OCCCO)cc2)=N1` (stereo not given in full), -0.314; as for `COCC(=C=CC[C@H](O)c1ccc(CO)o1)CCO`, 0.173.
Still for that read-out and setting: next, `CC(C)C(CO)N1C(=O)[C@@H]2[C@H]3C(=O)OCC=C[C@H]3OC23C=CCN(c2ccc(Cl)cc2)C(=O)[C@@H]13` (stereo not given in full): -0.433; `COc1ccc([Si](C)(C)[C@H]2[C@H](CC(=O)N3Cc4ccccc4C[C@H]3CO)O[C@@]3(C(=O)N(Cc4ccc(N5CCOC5=O)cc4)c4ccccc43)[C@@H]2C)cc1`: 0.843; `CCCC[C@@H](O)C1=C(COc2ccccc2)C[C@H]2C(=O)N(Cc3ccccc3)C(=O)[C@H]2[C@H]1CO`: 0.321.
The same measure, in the same setting: next, `C[C@@H]1NC(=O)[C@@H](Cc2ccccc2)NC(=O)[C@@]23C(=O)N[C@@H](Cc4ccccc4)C2[C@H](C)[C@@]2(C)O[C@H]2C3/C=C/C/C=C\CNC1=O` (stereo not given in full): -0.22; `[N-]=[N+]=Nc1ccccc1C[C@]1(C(=O)NCCN2CCOCC2)COC(c2ccc(OCCCO)cc2)=N1`: 0.795.
Take `CC(C)C(CO)N1C(=O)[C@@H]2C3C(=O)OCCC/C=C\[C@H]3OC23C=CCN(c2ccc4ccccc4c2)C(=O)[C@@H]13` (stereo not given in full): the composite z-score was -1.43.
On the same count and under the same terms, next, `C=C(/C(=C/C[C@H](OC(=O)c1ccncc1)c1ccc(CO)o1)c1cnc2ccccc2c1)C(C)C`: 0.957; `C=CCOC(=O)[C@@H]1[C@H]2C(=O)O[C@H](c3ccccc3)[C@H](c3ccccc3)N2[C@H](c2ccc(OCCOC(=O)[C@@H]3C[C@@H]4C(=O)N[C@@H](CCCC[N+](C)(C)C)C(=O)N4[C@@H]3c3ccc(O)cc3)cc2)[C@@]12C(=O)Nc1ccc(I)cc12`: 0.459.
For the compound `CCCCC(O)C1C=CC2C(=O)N(C)C(=O)C2N1N(c1ccccc1)c1ccccc1` (stereo not given), the composite z-score was determined as 0.186.
`CCCC=C(CCC)[C@@H](NC(=O)c1cccs1)c1ccc(C(=O)OC)cc1` had a composite z-score of 0.698.
The compound `Cc1ccccc1C(O)C1C=CC2C(=O)NC(=O)C2N1Nc1ccccn1` (stereo not given) showed a composite z-score of 0.263.
In the case of `C=CCNC(=O)[C@@H]1[C@H]2C(=O)O[C@H](c3ccccc3)[C@H](c3ccccc3)N2[C@H](c2ccccc2OCCO)[C@@]12C(=O)N(C(=O)OCCOC)c1ccc(C#CC3(O)CCCCCC3)cc12`, the composite z-score came out at 0.694.
Still for that read-out and setting: as for `CCCNC(=O)[C@@H]1c2ccccc2C(=O)N(Cc2ccc(OC(F)(F)F)cc2)[C@H]1c1ccc(CO)cc1`, the figure is -0.144; as for `CCCNC(=O)[C@@]1(C)c2ccccc2C(=O)N(c2ccc(C)cn2)[C@H]1c1ccc(CO)cc1`, 0.384.
Same read-out and setting: as for `COc1cc2c(cc1O)C(c1ccc(CN3CCCC3)cc1)N(Cc1cc3c(cc1Br)OCO3)CC2` (stereo not given), the figure is -0.248; as for `CCOC(=O)C[C@H]1[C@H](OC(=O)Cc2ccc3c(c2)OCO3)[C@@H](NC(=O)C2CCCCC2)c2cc(OCCCO)ccc2N1C(=O)c1ccccc1`, -0.684; as for `O=C(NCc1ccc(F)cc1)[C@H]1C[C@H]2C(=O)NCC(=O)N2[C@H]1c1ccc(O)cc1`, 0.887.
Still for that read-out and setting: next, `CN(C)c1ccc(C(O)C2C=CC3C(=O)NC(=O)C3N2Nc2ccccn2)cc1` (stereo not given): 0.883.
`COc1ccc([Si](C)(C)[C@@H]2[C@@H](CC(=O)N(CCO)Cc3ccccc3)O[C@]3(C(=O)N(Cc4cccc(N5CCCCC5=O)c4)c4ccccc43)[C@H]2C)cc1` showed a composite z-score of 0.478.
The same measure, in the same setting: as for `CCOC(=O)C[C@H]1[C@H](OC(=O)c2ccc(C(=O)c3ccccc3)cc2)[C@@H](NC(=O)C2CCCCC2)c2cc(OCCCO)ccc2N1C(=O)c1ccc2ccccc2n1`, the figure is 0.752.
